# Test results as given in PubChem BioAssay (NCI).
# The panel holds about 79,000 compounds, 15% with a hit somewhere; the sample as a whole holds those more often. Values without a mark were called inactive. Active and inactive are the calls of the source. Rule as the data show it: active = growth inhibition above about 70%; inactive = the rest. Where a SMILES comes first, the peptide text is derived from it. The star is where a group is joined. Cbz = O=C(OCc1ccccc1)*
# How the values were obtained:
# [1] = NCI Yeast Anticancer Drug Screen. Data for the rad50 strain (AID 155);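 also: 0% = growth of vehicle-only cultures of the same strain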; details: S. cerevisiae rad50 strain growth inhibition; at 50.0 µM; stronger effect = higher value
# Method in brief: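 Compounds were tested on a yeast strain with an engineered DNA damage repair alteration; the reported value is growth inhibition normalised to vehicle treatment.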
# [2] = NCI Yeast Anticancer Drug Screen. Data for the mec2-1 strain (AID 157); details: S. cerevisiae mec2-1 strain, at 50.0 µM, stronger effect = higher value
# Method in brief: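 Each compound was tested on mec2-1 yeast, a strain altered in DNA damage repair or cell cycle control. Growth inhibition is reported relative to vehicle.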
# [3] = NCI Yeast Anticancer Drug Screen. Data for the sgs1 mgt1 strain (AID 161);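 also: 0% = growth of cultures given vehicle only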; details: S. cerevisiae sgs1 mgt1 strain, at 50.0 µM, stronger effect = higher value
# Method in brief: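 Genetically altered yeast, compound exposure, growth inhibition relative to vehicle.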
# [4] = NCI Yeast Anticancer Drug Screen. Data for the cln2 rad14 strain (AID 165);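 also: 0% = growth equal to vehicle treated cultures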; details: S. cerevisiae cln2 rad14 strain, at 50.0 µM, stronger effect = higher value
# Method in brief: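 Test compounds were added to cln2 rad14 yeast cultures; inhibition of growth was then determined by comparison with vehicle treatment.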
# [5] = NCI Yeast Anticancer Drug Screen. Data for the bub3 strain (AID 167); details: S. cerevisiae bub3 mutant strain, at 50.0 µM, stronger effect = higher value
# Method in brief: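 Growth of a checkpoint-deficient yeast mutant is measured after compound exposure. Values represent inhibition relative to vehicle.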
# [6] = NCI Yeast Anticancer Drug Screen. Data for the mlh1 rad18 strain (AID 175); details: S. cerevisiae mlh1 rad18 strain growth inhibition; at 50.0 µM; stronger effect = higher value
# Method in brief: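 Inhibition values reflect reduced growth of mutant yeast versus vehicle-treated controls following compound exposure; the mutations affect DNA damage repair.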
Structure (SMILES),growth inhibition [1],growth inhibition [2],growth inhibition [3],growth inhibition [4],growth inhibition [5],growth inhibition [6] [%]
Nc1ccc2c(c1)C(=O)c1c(F)c(F)c(F)c(F)c1-2,16.6%,-0.9%,-10.7%,-13.2%,4.85%,
CC1C=C(Br)C(=O)C(n2cnc3c(=O)n(C)c(=O)n(C)c32)O1 (configuration not stated),24.1%,13.5%,18.8%,8%,10.9%,
CCN1C2=NCCN2C(=O)c2ccccc21,-0.8%,-11.2%,15.9%,15.1%,8.25%,
Cc1cc(-c2ccccc2)n(C(C(=O)c2ccccc2)c2ccccc2)n1 (configuration not stated),13.8%,-10.4%,-0.15%,-5.6%,-26.7%,
Brc1ccc(C=C2c3ccccc3-c3ccccc32)cc1,-11.1%,-8%,-16.4%,6.85%,7.65%,1.95
Cc1ccc(N=c2oc3c(ccc4ccccc43)nc2Nc2ccc(C)cc2)cc1,-33.5%,-32.5%,-46.2%,-35.5%,-32.8%,
O=[N+]([O-])c1ccc(S(=O)(=O)/N=C/c2ccccc2)cc1,2.2%,9.25%,8.75%,14.7%,14.4%,
NNC(=O)C(=O)N/N=C(\CCC(=O)Nc1ccc(Cl)cc1)Cc1nc2ccccc2s1,28.2%,28.2%,30.4%,9.65%,12.3%,
O=C(CSc1nnc(-c2ccccc2NC(=O)C(F)(F)F)c(=O)[nH]1)NC(=O)Nc1ccccc1,31.7%,-28.8%,11.7%,16.3%,-8.35%,
O=S(=O)(O)CO,16.9%,4.6%,26%,7.35%,-7.7%,
CC(C)(C)C(N)=O,2.4%,-1.25%,4.35%,-3.9%,-7.25%,
O=C(CS(=O)(=O)Cc1ccccc1)N1CCOCC1,-9.4%,-13.3%,-6.55%,-3.8%,-3%,
O=CC(=C\c1cccs1)/C(C=O)=C\c1cccs1,99.3% (active),99.5% (active),99.5% (active),99.1% (active),99.4% (active),
Cc1ccccc1[B-]12OCC[N+]1(CNC(=O)c1ccccc1O)CCO2 (configuration not stated),26%,-2.1%,3.5%,16.6%,1.35%,
CCCCCN(CCCCC)C(=S)[S-].CCCCCN(CCCCC)C(=S)[S-].[Zn],72.7% (active),53.6%,72.1% (active),46.4%,42.1%,
CC(=O)C(N=NC1CCC(S(=O)(=O)NB2N=CS2)CC1)C(=O)Nc1ccccc1C (configuration not stated),-32.2%,-1.05%,-5.9%,16.5%,9.35%,
CC(C)(C)[Si](C)(C)Oc1cc(CO)cc2c1cc(=N)o[n+]2[O-],-27.6%,-12.9%,-23.2%,-30.9%,-1.15%,
O=C(Nn1c(-c2ccccc2)nc2ccccc2c1=O)c1ccc([N+](=O)[O-])cc1,-1.9%,14.6%,4.6%,-1%,17.2%,
CCCC(C)C(=O)OC1CCCC1 (configuration not stated),11%,-8.1%,5.3%,-5.1%,13.6%,2.95
CCC1(C#CCN2C(=O)c3ccccc3C2=O)C=CC2(CC1)OCCO2 (configuration not stated),10.2%,18.2%,26.2%,0.6%,2.5%,
Nc1ncnc2c1ncn2-c1ccccc1,4.05%,2.95%,-2.05%,9.7%,,

Structure (SMILES),growth inhibition [1],growth inhibition [2],growth inhibition [3],growth inhibition [4],growth inhibition [5],growth inhibition [6] [%]
COC(=O)C(C)n1c(C)csc1=S (configuration not stated),-0.15%,4.85%,-1.05%,-26.4%,16.6%,
CC(NC(=O)OCc1ccccc1)C(=O)NC(CO)C(N)=O (stereo not drawn) (Cbz-Ala-Ser-NH2; configuration not given here),6.15%,-6.5%,-0.25%,19.2%,5.95%,
CS(=O)(=O)/C=C/c1ccccc1,-19.4%,-8.15%,-7.35%,1.8%,-2.1%,
COc1cc(C=C2C(=O)OC(C)(C)OC2=O)cc(OC)c1OC,3.45%,-22.1%,-11.3%,24.3%,-21.5%,
COc1c(NC(=O)c2ccc(Cl)c(Cl)c2)cccc1[N+](=O)[O-],7.6%,-9.1%,3.35%,-2.85%,1.3%,
CCOC(=O)Nc1nc(-c2ccc(Br)cc2)cs1,-11.5%,-5.4%,-2.1%,-37.6%,14.1%,
COc1cc(-c2nnc3n2NC=C(C(=O)O)S3)cc(OC)c1OC,6.75%,2.45%,-10.9%,5.45%,28.2%,
CCC(=O)C(CCN(C)C)c1ccccc1 (configuration not stated),-10.4%,-0.85%,9.9%,-22.6%,-11.1%,
CCC=Nc1ccccc1CO,12.2%,8.5%,-1.05%,30.3%,-4%,
N#CNC(=NCCO)NCCO,25.8%,7.3%,-2.25%,11.3%,-0.35%,
CNC(=O)Oc1ccc2c(c1)[C@]1(C)CCN(C)[C@@H]1N2C,-9.7%,-29.8%,-32.7%,-5.55%,-35.7%,
O=c1c(O)c(-c2ccccc2)oc2c(CP(=O)(O)O)cccc12,5.05%,-19.1%,-17.3%,-12.5%,-2.45%,
Cc1nn(-c2ccc(Cl)cc2)c2c1c(=O)[nH]c1ccccc12,6%,-3.45%,1%,-24.6%,-2.05%,
CC1(C)N=C(N)N=C(N)N1c1cccc(CSc2ccccc2)c1,-14.2%,-11.8%,-20.8%,7.2%,-18.1%,
O=C(c1ccc(Cl)cc1Cl)N(/N=C/C=C/c1ccccc1)c1nnc(-c2ccccc2)c(-c2ccccc2)n1,-17.1%,8.8%,-21.3%,32.5%,2.2%,
CC(C)SC(C)(NC(=O)C1C(C)(C)CCC1(C)C)C(=O)O (configuration not stated),-52.6%,1.45%,-24.6%,1.5%,5.45%,
CCCOc1ncnc2nc[nH]c12,7.3%,-6.05%,1.55%,-6.4%,,
CCOc1ccc2ccccc2c1,-28.2%,0.7%,1.25%,-49.5%,-3.15%,
Cc1cc(C)c(NC(=O)c2c(Cl)c(Cl)c(Cl)c(Cl)c2C(=O)O)c(C)c1,-4.9%,-4.45%,0.05%,-51.3%,5.5%,
CC(=O)Nc1ccc(S(=O)(=O)N/N=c2/sc3ccccc3n2C)cc1N,-4.6%,-2.7%,-3.8%,15.2%,-8.75%,3.2
COC(=O)/C(=C\Nc1cccc(C)n1)S(=O)(=O)c1ccc(C)cc1,-33.9%,-1.55%,18.5%,-21.5%,7.3%,12.8
